# “And” between values parts separate entries of the source, which are not always exact repeats. Equal entries are not always repeated. Among all 66,000 compounds or so, about 720 (1.1%) were called active. No stated cut-off is given here; in the data, active means normalised signal below about 0.5; inactive means the rest, inconclusive results apart. The list comes from a sample in which actives are over-represented; it also holds similar structures and randomly drawn compounds.
# Target: Chromobox protein homolog 7 (Homo sapiens) (UniProt O95931)
# Sequence (O95931 whole entry, looked up): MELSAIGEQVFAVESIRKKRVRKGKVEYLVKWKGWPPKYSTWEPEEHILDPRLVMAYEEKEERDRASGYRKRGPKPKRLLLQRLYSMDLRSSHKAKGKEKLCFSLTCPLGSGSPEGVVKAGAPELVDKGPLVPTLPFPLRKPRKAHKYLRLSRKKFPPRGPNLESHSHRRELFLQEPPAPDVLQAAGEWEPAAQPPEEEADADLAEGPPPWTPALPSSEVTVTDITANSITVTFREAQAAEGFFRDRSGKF
# Assay: blockers of CBX7 binding to H3K27me3 peptide – biochemical, AlphaScreen, primary screen (AID 1224903)
# Conditions: AlphaScreen His6-CBX7 / biotin-H3K27me3 peptide binding, stronger effect = lower value; z-score: measured here: z-score of CBX7 signal
Compound,normalised signal (fraction of DMSO),z-score
Cc1ccc(Cc2cnc(CN(C)C)c(O)c2)cc1,0.477 (active),-6.92
COc1cc(OC)cc(C(=O)Nc2ccc(-c3nc4ccccc4o3)c(O)c2)c1,0.956 (inactive),-0.356
COc1ccc(CCNC(=O)CSc2nc3ccccc3[nH]2)cc1OC,1.07 (inactive),0.758
COc1ccc(-c2[nH]c(-c3ccc(C)cc3)nc2SCC(=O)Nc2ccc(F)cc2)cc1OC,0.756 (inactive),-11.6
Cc1cc(C)cc(NS(=O)(=O)c2cnc[nH]2)c1,1.01 (inactive),0.0588
COc1ccc(S(=O)(=O)NCCc2c(C)[nH]c3ccc(C)cc23)cc1C,0.907 (inactive),-1.43
CC(C)c1ccc(OCC(O)Cn2cnc3ccccc32)cc1 (centres undefined),0.284 (active),-13.5
CCOC(=O)c1cnc2cc(Cl)c(OC)cc2c1Nc1ccc(C(F)(F)F)cc1,0.983 (inactive),-0.244
CC(C)N(CCCNC(=O)C1CCC(=O)N1Cc1ccc(F)cc1)Cc1ccccc1 (centres undefined),0.995 (inactive),-0.146
CC(=O)Nc1ccccc1-c1nc2ccccc2n(C)c1=O,1.23 (inactive),3.65
COc1ccc(-c2noc(CCC(=O)NCc3cccc(OC)c3)n2)cc1,0.872 (inactive),-1.96
Cc1ccc(CNC(=O)c2c(-c3ccccc3)noc2C)cc1,1.03 (inactive),0.952
CCCCNC(=O)c1cc(Nc2ccc(CC)cc2)nc2ccccc12,0.991 (inactive),-0.251
Cc1nc2sccn2c1-c1csc(Nc2ccc(S(N)(=O)=O)cc2)n1,1.07 (inactive),0.0851
Cc1ccc(-c2nc3c(C)cccn3c2Nc2ccc3c(c2)OCCO3)cc1,0.63 (inactive),-13.9
COc1ccc(-c2nnc(NC(=O)c3ccc(S(=O)(=O)N4CC(C)OC(C)C4)cc3)o2)c(OC)c1 (centres undefined),0.629 (inactive),-8.38
CCCNC(=O)c1ccc2c(c1)N(Cc1ccccc1)C(=O)c1ccccc1S2(=O)=O,1.14 (inactive),2.25
CCc1c(-c2ccccc2)nc2ccccc2c1C(=O)NCC1COc2ccccc2O1 (centres undefined),0.762 (inactive),-0.941
COc1ccccc1Nc1nc(-c2ccc(Br)cc2)cs1,0.904 (inactive) and 0.953 (inactive),-2.04 and -0.747
COc1ccc(OC)c(-c2nnc(SCC(=O)Nc3cc(C)on3)o2)c1,0.264 (active),-15.1
CCOc1ccc(-c2nnc(Nc3ccc(C(N)=O)cc3)c3ccccc23)cc1,0.436 (active),-2.64
Cc1nc2sc(C(c3cccs3)N3CCc4ccccc4C3)c(O)n2n1 (centres undefined),0.953 (inactive),-2.28
COc1ccc(CNc2ccc3c(c2)ncn3C(C)(C)C)c(OC)c1,0.589 (inactive),-11.8
O=C(Nc1ccccc1C(=O)Nc1ccccc1)c1cccc(S(=O)(=O)N2CCCCC2)c1,0.764 (inactive),-2.54
CCN(CCNC(=O)Cn1nc(-c2ccc(Cl)cc2)ccc1=O)c1ccccc1,0.859 (inactive),-7.3
CCN(CCCNC(=O)C(C)N1C(=O)COc2ccc(C)cc21)c1ccccc1 (centres undefined),0.631 (inactive),-6.67

Compound,normalised signal (fraction of DMSO),z-score
COc1cccc(C(=O)Nc2ccc3oc(-c4ccccc4)nc3c2)c1,1.16 (inactive),2.43
Cc1ccc(-c2nc(Nc3ccccc3)sc2C)cc1,0.99 (inactive),-0.257
COc1ccccc1NC(=O)Cn1ccc2ccccc2c1=O,0.981 (inactive),-0.168
Cc1ccc2c(c1)C(c1ccc(F)cc1)N(C(=O)c1ccc(C)c(C)c1)CC(=O)N2 (centres undefined),0.316 (active),-6.53
Cc1c(CNC2CCCCC2C)c(C(=O)O)c(C)n1Cc1ccccc1 (centres undefined),1.01 (inactive),0.18
Cc1ccc(NC(=O)C2CCCN(S(=O)(=O)c3cccc4cccnc34)C2)cc1F (centres undefined),1.02 (inactive),0.516
CCc1cc(C)cc(OCC(O)Cn2cnc3ccccc32)c1 (centres undefined),0.88 (inactive),-3.02
Cc1cc(Br)ccc1NC(=O)CNC(=O)Cn1c(C)cc2ccccc2c1=O,1.18 (inactive),1.84
CN(CC(=O)NCCc1ccccc1)S(=O)(=O)c1cnc[nH]1,1.26 (inactive),2.17
Cc1ccccc1OCC(O)Cn1c(=N)n(C)c2ccccc21 (centres undefined),1.02 (inactive),0.641
CCn1cnc2cc(NCc3ccccn3)ccc21,0.316 (active),-5.49
CCN(CCCNC(=O)c1c[nH]c2ccc(S(=O)(=O)N(CC)CC)cc2c1=O)c1cccc(C)c1,0.423 (active),-6.22
CCN(C(=O)Cc1nc(N)n[nH]1)C1(C(=O)Nc2ccccc2)CCCCC1,0.201 (active),-14.5
CCOC(=O)c1cnc2c(C)cc(C)cc2c1Nc1cccc(OC)c1,1.03 (inactive),0.43
Cc1cc(C)cc(OC(C)C(=O)N(Cc2ccc(Cl)cc2)C2CCS(=O)(=O)C2)c1 (centres undefined),0.978 (inactive),-0.282
O=C(NCc1ccccc1)C1CCN(c2nc3ccccc3o2)CC1,1.02 (inactive),0.778
O=C(Nc1ccc2c(c1)OCO2)c1cnc2ccccn2c1=O,0.987 (inactive),-0.351
Cc1ccc(Nc2nc(-c3ccccc3)c3cc(Cl)ccc3n2)cc1,1.7 (inactive),11.8
Cc1cccc(C)c1Nc1c(-c2ccsc2)nc2cnccn12,0.944 (inactive),-0.669
CCOc1ccc2nc(C)cc(Nc3ccc(OC)c(OC)c3)c2c1,0.818 (inactive),-2.64
CC(=O)Oc1ccc(C2CC(=O)Nc3cc4c(cc32)OCO4)cc1 (centres undefined),0.988 (inactive),-0.494
Cc1cc(Nc2ccc(C)c(C)c2)n2ncnc2n1,1.04 (inactive),0.609
Cc1ccc2oc(-c3cc(NC(=O)c4cccc(F)c4)ccc3Cl)nc2c1,0.889 (inactive),-0.255
CC(C)NC(=O)c1ccc2nc(-c3ccccc3)c(-c3ccccc3)nc2c1,1.07 (inactive),0.662
CCCCN(C)S(=O)(=O)c1ccc(C(=O)Nc2nnc(C)o2)cc1,0.00344 (active),-1.32
CCCN1C(=O)C(O)(CC(=O)c2ccc(CC)cc2)c2cc(Br)ccc21 (centres undefined),0.0492 (active),-1.07

# Source: PubChem BioAssay AID1224903 (Bradner/Qi Labs at DFCI, 2016)
